Source: PubChem (ICCB-Longwood Screening Facility, Harvard Medical School)
The full list was thinned out, with hits kept by preference.
MgrA DNA FP – modulators of Staphylococcus aureus MgrA DNA binding; fluorescence polarization; inhibition, % (no concentration beside the values); 0.13% of 84,000 active; in the data active = inhibition above about 30%, passing the limit was not always enough;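 also: 0% = protein plus DNA without compound and 100% = DNA alone without protein; higher means less MgrA bound to DNA so lower polarization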
* = called active by the depositor.

SMILES	MgrA DNA FP
CCOc1ccc(C2C(C(=O)OCCSCC)=C(C)NC3=C2C(=O)CC(c2ccc(OC)cc2)C3)cc1 (stereo unspecified)	2
Nc1cc2c(cc1Cl)OCCO2	-3
O=C(O)c1cc2c3c(c1)C1C=CCC1C(c1ccccc1)N3CC1CC=CC21 (stereo unspecified)	49
O=C1COc2ccc(C(=O)CSc3nnc(-c4ccoc4)c(-c4ccoc4)n3)cc2N1	44
NNC(=O)c1ccc2c(c1)OCCO2	-1
CC(=O)CCCNc1nc(-c2ccc(Cl)cc2)cs1	2
FC(F)(F)c1cc(-c2ccco2)nc(-n2cccn2)n1	4
Cc1ccc(-n2c(O)c(/C=N/c3ccccn3)c3ccccc3c2=O)cc1C	1
CN(C)S(=O)(=O)c1ccc(S(=O)(=O)N2CCCC(C(=O)NC(C)(C)C)C2)cc1 (stereo unspecified)	4
Cc1ccc(S(=O)(=O)NCCN2C(=N)N(c3nc(N(C)C)nc(N(C)C)n3)CC2=O)cc1	-2
CCOc1ccc(NC2=CC(=O)CCC2)cc1	-1
CC(C)N(C(=O)Cn1nnc2ccccc21)C(C(=O)NCc1ccco1)c1ccccc1 (stereo unspecified)	-1
CN1CCN(CCNC(=O)c2nc(-c3cccnc3)no2)CC1	0
O=C1c2cccc3c(N4CCNCC4)ccc(c23)C(=O)N1c1ccc(Cl)cc1	60*
Cc1ccc2oc(-c3ccc(NC(=O)C(F)(F)F)cc3)nc2c1	0
O=S(=O)(Nc1ccc(N2CCCCC2)cc1)c1ccc(-c2ccon2)s1	0
O=C1CC(=O)c2c1cccc2[N+](=O)[O-]	35
CCOC(=O)[C@@H]1Nc2ccc(C(=O)O)cc2[C@@H]2C=CC[C@H]12	71*
O=C1NC(=S)N/C1=C\c1cccc(OCc2ccc(F)cc2)c1	-2
CN(C)/C=C/C=C/c1cc(=O)cc(/C=C/C=C/N(C)C)o1	100*
Cc1ccc(S(=O)(=O)Nc2ccc(Br)cc2C(NCC(=O)O)c2ccccc2)cc1 (stereo unspecified)	2
c1ccc(-c2nnc(SCCN3CCOCC3)o2)cc1	-4
O=C1/C(=C\c2ccc(Cl)cc2)Cc2ccccc21	-2
O=c1cc(O)c2sc3nc(-c4ccco4)cc(C(F)(F)F)c3c2[nH]1	88*
COC(=O)c1ccc(NC(=O)CSc2nnc(N)s2)cc1	-2
SMILES	MgrA DNA FP
COc1ccc(C(=O)CSc2nnc(-c3ccco3)c(-c3ccco3)n2)cc1	51*
CCOc1ccc(Nc2cnnc(Nc3ccc(OCC)cc3)n2)cc1	1
Cn1c(O)c(N=NC(=S)Nc2ccccc2)c2ccccc21	5
NC(Cc1c[nH]c2ccccc12)C(=O)O (stereo unspecified)	0
O=C(COC(=O)C1CCC1)c1ccccc1	-2
Cc1ccc(C)n1C(Cc1c[nH]c2ccccc12)C(=O)O (stereo unspecified)	66*
CSc1nnc(-c2ccncc2)n1C	-27
O=C(O)c1ccc(N=Cc2cccs2)cc1	-2
O=C(O)Cc1c[nH]c2ccccc12	1
Cc1cccc(N2C(=O)c3cccc4c(N5CCNCC5)ccc(c34)C2=O)c1	30
CC(C)OC(=O)CSc1nnnn1C	-2
CCOc1ccc(C(=O)CSc2nnc(-c3ccco3)c(-c3ccco3)n2)cc1NC(=O)CC	92*
CCOC(=O)c1ccc2c(c1)C1C=CCC1C(c1ccccc1F)N2 (stereo unspecified)	-1
Fc1ccc(C2Nc3ccc(Br)cc3C3C=CCC32)cc1 (stereo unspecified)	-2
CC(C)Cc1ccc(-c2cc(N)c(C(N)=O)s2)cc1	-1
Cc1c(NC(=O)c2nn3c(C(F)(F)F)cc(-c4ccco4)nc3c2Cl)c(=O)n(-c2ccccc2)n1C	1
CCOc1ccc(C=C2C(=O)OC(c3ccccc3)OC2=O)cc1 (stereo unspecified)	16
CN1CCCc2cc(/C=C3\CCC(C4CCCC4)C3=O)ccc21 (stereo unspecified)	-1
CC(C)(C)C1(C)OC(=O)C(=Cc2ccc(Br)o2)C(=O)O1 (stereo unspecified)	20
CCOC(=S)SCc1nc(-c2ccc(Cl)cc2)no1	-2
CCc1ccc2c(c1)c1nnc(SCC(=O)c3ccc(OC)cc3)nc1n2C	-1
CCOc1cc(/C=C2\N=C(c3cccc(Cl)c3)OC2=O)cc(Br)c1OC(C)=O	-2
COc1ccc(CN(CCN2CCOCC2)C(=O)c2cc3sccc3n2Cc2ccccc2)cc1	3
NC(=O)C1CCN(CC(O)COc2ccc(F)cc2)CC1 (stereo unspecified)	0
CC12CC3(C)CC(C)(C1)CC(CO)(C2)C3	-3
SMILES	MgrA DNA FP
O=C(Nc1nccs1)c1ccc(N2C(=O)CCC2=O)cc1	0
COc1ccc(N2C(=O)/C(=C\c3cn(C(C)=O)c4ccccc34)C(=O)NC2=S)cc1	2
CCOc1ccc2nc3c(=O)[nH]c(=O)[nH]c3nc2c1	43
Cc1nc(-c2cc(Cl)c(Cl)s2)cs1	-2
CC(C)N(Cc1cc2ccccc2[nH]c1=O)C(=O)c1ccncc1	-1
CCOc1ccc(NC2=CC(=O)C=CC2=O)cc1	56*
Cc1ccc(N2C(=O)NC(=O)/C(=C/c3cc(Br)c(O)cc3O)C2=O)cc1	14
COc1ccc(C2NCCC3(O)CCCCC23)cc1 (stereo unspecified)	-3
O=C1OC(c2ccccc2)OC(=O)C1=Cc1cccc(OCc2ccccc2)c1 (stereo unspecified)	56*
O=C(Nc1ccc2nc3c(=O)[nH]c(=O)[nH]c3nc2c1)C(F)(F)F	57*
O=c1cc(O)c2sc3nc(-c4ccccc4)ccc3c2[nH]1	3
COc1ccc(CNC(=O)Cn2c(SC)nc3ccccc32)cc1	-1
O=C(O)c1cc2c3c(c1)C1C=CCC1C(c1ccc(F)cc1)N3CC1CC=CC21 (stereo unspecified)	46
O=C1c2c(O)ccc(O)c2C(=O)c2c(NCCNCCO)ccc(NCCNCCO)c21	47*
O=C(CSc1nnc(-c2ccoc2)c(-c2ccoc2)n1)c1ccc(-c2ccccc2)cc1	71*
CC(C)(C)c1ccc(-c2nc3scc(-c4cccs4)c3c(=O)o2)cc1	1
O=S(=O)(c1cccc(C(F)(F)F)c1)N1CCCC1c1cccnc1 (stereo unspecified)	2
CC(=O)c1ccc2c(c1)C1C=CCC1C(c1ccc(Cl)cc1Cl)N2 (stereo unspecified)	4
O=C(NC1CSCC1=O)c1ccccc1 (stereo unspecified)	2
O=C(CC(NC1CCCCC1)C(=O)O)c1ccc(C2CCCCC2)cc1 (stereo unspecified)	5
O=C(CSc1nnc(-c2ccoc2)c(-c2ccoc2)n1)c1ccc(N2CCCC2=O)cc1	42
c1cc2c(cc1CNc1ccc(N3CCCC3)cc1)OCO2	18
Cc1ccc(N2C(=O)NC(=O)/C(=C/c3ccc(Br)o3)C2=O)cc1Cl	49*
